Assay results as given in paper PMC12864922, “TDP-43 directly inhibits mRNA accumulation in neurites through modulation of mRNA stability”.
The full ranking holds about 9,900 sequences; the median of “r (bound/input frequency ratio)” is about 0.7, and the highest 2% start at about 6.5. The sample holds the highest values, similar sequences and a random draw of the others, so the mix is not that of the screen.

B1: ENSMUSG00000058297.78|Spock2 (ssRNA)
RNA: GGGAGUUCUACAGUCCGACGAUCGCUUCGAUAUCCGCAUGCUACUCAGCCCAACACCUGGAAUCCCUGCCCUGCCUAAUCAGCCCUACCCCAUCCUGCCUUUCUUCCUUCCUCUUCUGAGGCCAGGGAGAGGGAGGGAGGGCAGGCAGCUGAAAGCUGAGCGUCCUCCCCAAAUUGGGCUGAUUUGAUAUGAAAGCCCCACCACGGUCUUGUGGUGAUGAGGCAGGACCUGUACACACAGCAAGGCUUACUAUCCGUCUCCUGACAUCCGAAGAGCUCGUCGCAGGUGUGUCUAAUGGCCCUUCUCUUGCGGUCGCACUAGUGUGGAAUUCUCGGGUGUCAAGG
B2: ENSMUSG00000031028.156|Tub|40:45;125:130 (ssRNA)
RNA: GGGAGUUCUACAGUCCGACGAUCGCUUCGAUAUCCGCAUGCUAAGCUCCCAUUAUUGCCAGCAUGCCAUGAUCAGUGAGGGCACACACCCAUGCUUAGGGGGAUGGCGCAGGGUGAGGGGAGCAGAGGAUAUUUUAGGGCCACAAGAGCUCAGAGGUAGCGGACCUCACACACGUUCACCAACAGCAAUGCUGAUCCCUGAGUAUAGGGCACAUGUCUCUUGGUUACCUCACUGGUUAAUGGCAGAGUUGAGAACCUCAAAUUCUUUUGUUCCUACUGUUGCCCAGAAACUAGACUCUCUGACCUCUUGCGGUCGCACUAGUGUGGAAUUCUCGGGUGUCAAGG
B3: ENSMUSG00000028439.157|Fam219a (ssRNA)
RNA: GGGAGUUCUACAGUCCGACGAUCGCUUCGAUAUCCGCAUGCUAUAGCUCAAAGUCCAGGAGCCAGGCUUCCAGAAAGGCUCUUCAAGAGCAAGCUUAAGGAAAUACAGUGAGCCAAGUGGCUGUAUGAUAUGGUAUGGUAUGGUAUGGUAUGGUAUGGUAUGGUAUGCACAUGUGUGUGCAUGUGUGUGUGCCUGUGUGUGUGCGUGUGCGUGUGUGUAUGUGUGUGCGUGUGUGUGUGUGUGUGUUGUACCCGAGUGUGUGUUGAGCCUAUCUGUCCAGGGAACCAGAUUGGUGUCCGAGAUCUCUUGCGGUCGCACUAGUGUGGAAUUCUCGGGUGUCAAGG
B4: ENSMUSG00000028439.156|Fam219a (ssRNA)
RNA: GGGAGUUCUACAGUCCGACGAUCGCUUCGAUAUCCGCAUGCUAUCACCCUAGCUCAAAGUCCAGGAGCCAGGCUUCCAGAAAGGCUCUUCAAGAGCAAGCUUAAGGAAAUACAGUGAGCCAAGUGGCUGUAUGAUAUGGUAUGGUAUGGUAUGGUAUGGUAUGGUAUGGUAUGCACAUGUGUGUGCAUGUGUGUGUGCCUGUGUGUGUGCGUGUGCGUGUGUGUAUGUGUGUGCGUGUGUGUGUGUGUGUGUUGUACCCGAGUGUGUGUUGAGCCUAUCUGUCCAGGGAACCAGAUUGGUGUCCUCUUGCGGUCGCACUAGUGUGGAAUUCUCGGGUGUCAAGG
B5: ENSMUSG00000061578.89|Ksr2 (ssRNA)
RNA: GGGAGUUCUACAGUCCGACGAUCGCUUCGAUAUCCGCAUGCUACAAACAUCUGAUUUUAGAGGUCCCAUUCCAAGAUGGAAGUCACCGGUUGCCGCUGAGCACACAAUUCUGAAGGACAGUAGGCAGUCCUGCAGGUCUUUUUUAGCACAGGGCCUCUCUGGGGACCAGUCCCUGGCCUUCACCCUUCUCCCAUUUUGUAAGAACACUGUUCUAACUCACCUCAUGCCCACGCUACCCUGGGCAACUGGAGAACACCAUAGCGUUUCAGCUGAUGUGACAUUUGGUGUGACCUUUACCAGUUCCUCUUGCGGUCGCACUAGUGUGGAAUUCUCGGGUGUCAAGG
B6: ENSMUSG00000090935.496|Synj2bp (ssRNA)
RNA: GGGAGUUCUACAGUCCGACGAUCGCUUCGAUAUCCGCAUGCUACUUCACAUAACUAAGCCAUUCAGUACUUUUUGAAACUGACUUAGUAACAGGAGUCAUUGUAAGCUCCAUAGAAGGCAAGACGCAUUCCACAUCUUGUCUUGACCAGCAGCACUCUGGAGGCCCAGUGUCUGCUACCCUUCUUGUAUCUGAUGGCAUGGGUAACAGCUCUGCCAUGGGCCUGCUUACUUCUAGUAUUCACCUCAGGGCUUGGAAAUUGGUUUUGAAAGGCUUUUAGACAUAGAAAGUAAAACUAAUGGCAACUCUUGCGGUCGCACUAGUGUGGAAUUCUCGGGUGUCAAGG
B7: ENSMUSG00000032194.286|Kank2 (ssRNA)
RNA: GGGAGUUCUACAGUCCGACGAUCGCUUCGAUAUCCGCAUGCUAGGAUGGGUGGACGGAUGAGUGUGGGGUGGGUGGAUGGAUAAAUGAGCAAUGGAUGAGAAACUGGGUUGGCUGGUGGGUAGAUGUCAUGAUGGAGUCUUUGCACGUGUAUGAAACAGAAAACCAAACUUCAGGACAGACAGCUGCUGGUGUCUCUGGAUGCUCACAGCCUAGGGCACAUUUGAAAGGUCGUGCUCUGAGCUGAGCCCUGAGUUCCAGCCUUGUAGCCAGCAAGGGAGUUUAUUUAAGGUUCUGGAAGCAUCCUCUUGCGGUCGCACUAGUGUGGAAUUCUCGGGUGUCAAGG
B8: ENSMUSG00000058297.12|Spock2|179:183;187:200;209:220;234:240;249:258 (ssRNA)
RNA: GGGAGUUCUACAGUCCGACGAUCGCUUCGAUAUCCGCAUGCUAGGGUGAGGCAGAUGAUGGAGGCUACAUCUGGUAGAUAGCCCUCGACGGCCUCGGCAGGCCAGGGUGCCGACGGCCAGAAAGACAGGCCAGAAGAGACCUGGACAACAGCAGGCAACUUAGCAAAUGGAUCCGGAAGUCAGUGCGGAGGACCCUGGCUCCAGUGGGGGAGGACUGGGGACACACGCUACACACAUACACACAUAUGAGAACACACACAUACAUGUGAGAUGUGACACACACAUGUGAGAACACACAUACUGCUCUUGCGGUCGCACUAGUGUGGAAUUCUCGGGUGUCAAGG
B9: ENSMUSG00000058297.17|Spock2 (ssRNA)
RNA: GGGAGUUCUACAGUCCGACGAUCGCUUCGAUAUCCGCAUGCUAGUAGAUAGCCCUCGACGGCCUCGGCAGGCCAGGGUGCCGACGGCCAGAAAGACAGGCCAGAAGAGACCUGGACAACAGCAGGCAACUUAGCAAAUGGAUCCGGAAGUCAGUGCGGAGGACCCUGGCUCCAGUGGGGGAGGACUGGGGAGUGUGGCUUGUGUGUAUGUGUGAUAUGAGAUGUGUGUGUAUGAUGUGAGAUGUGAGUGUGUGAUGUGAGAUGUGUGUAUGUGAGAUGUGUGUGUGUGUGUGUGUGUGUGUGACUCUUGCGGUCGCACUAGUGUGGAAUUCUCGGGUGUCAAGG
B10: ENSMUSG00000058297.4|Spock2|227:231;235:248 (ssRNA)
RNA: GGGAGUUCUACAGUCCGACGAUCGCUUCGAUAUCCGCAUGCUAGGAGACAGAAGAGGCAGGGGAGGAGGCCGAGGAGGAGGAGGGUGAGGCGGGUGAGGCAGAUGAUGGAGGCUACAUCUGGUAGAUAGCCCUCGACGGCCUCGGCAGGCCAGGGUGCCGACGGCCAGAAAGACAGGCCAGAAGAGACCUGGACAACAGCAGGCAACUUAGCAAAUGGAUCCGGAAGUCAGUGCGGAGGACCCUGGCUCCAGUGGGGGAGGACUGGGGACACACGCUACACACAUACACACAUAUGAGAUGUGCUCUUGCGGUCGCACUAGUGUGGAAUUCUCGGGUGUCAAGG
B11: ENSMUSG00000058297.13|Spock2 (ssRNA)
RNA: GGGAGUUCUACAGUCCGACGAUCGCUUCGAUAUCCGCAUGCUAGGCAGAUGAUGGAGGCUACAUCUGGUAGAUAGCCCUCGACGGCCUCGGCAGGCCAGGGUGCCGACGGCCAGAAAGACAGGCCAGAAGAGACCUGGACAACAGCAGGCAACUUAGCAAAUGGAUCCGGAAGUCAGUGCGGAGGACCCUGGCUCCAGUGGGGGAGGACUGGGGAGUGUGGCUUGUGUGUAUGUGUGAUAUGAGAUGUGUGUGUAUGAUGUGAGAUGUGAGUGUGUGAUGUGAGAUGUGUGUAUGUGAGAUGUCUCUUGCGGUCGCACUAGUGUGGAAUUCUCGGGUGUCAAGG
B12: ENSMUSG00000058297.7|Spock2|209:213;217:230;239:250 (ssRNA)
RNA: GGGAGUUCUACAGUCCGACGAUCGCUUCGAUAUCCGCAUGCUAGGAGGAGGCCGAGGAGGAGGAGGGUGAGGCGGGUGAGGCAGAUGAUGGAGGCUACAUCUGGUAGAUAGCCCUCGACGGCCUCGGCAGGCCAGGGUGCCGACGGCCAGAAAGACAGGCCAGAAGAGACCUGGACAACAGCAGGCAACUUAGCAAAUGGAUCCGGAAGUCAGUGCGGAGGACCCUGGCUCCAGUGGGGGAGGACUGGGGACACACGCUACACACAUACACACAUAUGAGAACACACACAUACAUGUGAGAUGCUCUUGCGGUCGCACUAGUGUGGAAUUCUCGGGUGUCAAGG
B13: ENSMUSG00000058297.17|Spock2|149:153;157:170;179:190;204:210;219:228;234:259 (ssRNA)
RNA: GGGAGUUCUACAGUCCGACGAUCGCUUCGAUAUCCGCAUGCUAGUAGAUAGCCCUCGACGGCCUCGGCAGGCCAGGGUGCCGACGGCCAGAAAGACAGGCCAGAAGAGACCUGGACAACAGCAGGCAACUUAGCAAAUGGAUCCGGAAGUCAGUGCGGAGGACCCUGGCUCCAGUGGGGGAGGACUGGGGACACACGCUACACACAUACACACAUAUGAGAACACACACAUACAUGUGAGAUGUGACACACACAUGUGAGAACACACAUACUGAGAACACACACACACACACACACACACACACUCUUGCGGUCGCACUAGUGUGGAAUUCUCGGGUGUCAAGG
B14: ENSMUSG00000058297.10|Spock2|191:195;199:212;221:232;246:252 (ssRNA)
RNA: GGGAGUUCUACAGUCCGACGAUCGCUUCGAUAUCCGCAUGCUAGGAGGGUGAGGCGGGUGAGGCAGAUGAUGGAGGCUACAUCUGGUAGAUAGCCCUCGACGGCCUCGGCAGGCCAGGGUGCCGACGGCCAGAAAGACAGGCCAGAAGAGACCUGGACAACAGCAGGCAACUUAGCAAAUGGAUCCGGAAGUCAGUGCGGAGGACCCUGGCUCCAGUGGGGGAGGACUGGGGACACACGCUACACACAUACACACAUAUGAGAACACACACAUACAUGUGAGAUGUGACACACACAUGUGAGACUCUUGCGGUCGCACUAGUGUGGAAUUCUCGGGUGUCAAGG
B15: ENSMUSG00000058297.12|Spock2 (ssRNA)
RNA: GGGAGUUCUACAGUCCGACGAUCGCUUCGAUAUCCGCAUGCUAGGGUGAGGCAGAUGAUGGAGGCUACAUCUGGUAGAUAGCCCUCGACGGCCUCGGCAGGCCAGGGUGCCGACGGCCAGAAAGACAGGCCAGAAGAGACCUGGACAACAGCAGGCAACUUAGCAAAUGGAUCCGGAAGUCAGUGCGGAGGACCCUGGCUCCAGUGGGGGAGGACUGGGGAGUGUGGCUUGUGUGUAUGUGUGAUAUGAGAUGUGUGUGUAUGAUGUGAGAUGUGAGUGUGUGAUGUGAGAUGUGUGUAUGUGCUCUUGCGGUCGCACUAGUGUGGAAUUCUCGGGUGUCAAGG
B16: ENSMUSG00000058297.13|Spock2|173:177;181:194;203:214;228:234;243:252 (ssRNA)
RNA: GGGAGUUCUACAGUCCGACGAUCGCUUCGAUAUCCGCAUGCUAGGCAGAUGAUGGAGGCUACAUCUGGUAGAUAGCCCUCGACGGCCUCGGCAGGCCAGGGUGCCGACGGCCAGAAAGACAGGCCAGAAGAGACCUGGACAACAGCAGGCAACUUAGCAAAUGGAUCCGGAAGUCAGUGCGGAGGACCCUGGCUCCAGUGGGGGAGGACUGGGGACACACGCUACACACAUACACACAUAUGAGAACACACACAUACAUGUGAGAUGUGACACACACAUGUGAGAACACACAUACUGAGAUGUCUCUUGCGGUCGCACUAGUGUGGAAUUCUCGGGUGUCAAGG

Biological target: TDP-43 (Homo sapiens, UniProt Q13148 1-414)
Test: RNA Bind-n-Seq with designed 260-mer pool; 25 mM Tris-HCl, 150 mM KCl, 3 mM MgCl2, BSA (printed 500 mg/mL), 20 units/mL SUPERase IN; pH not stated; 500 nM RNA pool, 1 h, 4 C; TDP-43 5, 50, 500 nM; high values mean tight binding
Details: protein: recombinant; tags: SBP (GST cleaved off with PreScission; pGEX-GST-SBP)
Summary of the method: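 Binding (R) is the ratio of each oligo's mapped-read-normalized abundance in the bound fraction to its abundance in the input. To obtain it, SBP-tagged recombinant TDP-43 (5, 50 or 500 nM) on streptavidin beads was incubated with 500 nM of an in vitro-transcribed 260-nt 3′ UTR oligo pool for 1 h at 4 °C in 25 mM Tris-HCl, 150 mM KCl, 3 mM MgCl2, BSA and SUPERase IN. The RNA retained after washing was released with biotin, then reverse transcribed, amplified by PCR and sequenced.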

TDP-43, sequence (Q13148 whole entry): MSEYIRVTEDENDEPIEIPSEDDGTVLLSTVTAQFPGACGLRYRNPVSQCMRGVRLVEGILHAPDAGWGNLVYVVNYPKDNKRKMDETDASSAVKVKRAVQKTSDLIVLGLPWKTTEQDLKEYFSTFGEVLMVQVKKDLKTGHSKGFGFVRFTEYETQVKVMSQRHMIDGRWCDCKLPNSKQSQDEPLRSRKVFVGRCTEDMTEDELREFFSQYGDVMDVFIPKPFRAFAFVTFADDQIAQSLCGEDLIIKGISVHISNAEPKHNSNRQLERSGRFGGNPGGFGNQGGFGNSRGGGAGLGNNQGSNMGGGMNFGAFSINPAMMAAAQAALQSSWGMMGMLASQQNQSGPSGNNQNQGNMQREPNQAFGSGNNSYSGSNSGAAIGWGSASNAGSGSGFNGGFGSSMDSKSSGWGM

In order of falling binding signal:
1. B9  8.62 R (bound/input frequency ratio)
2. B15  8.09 R (bound/input frequency ratio)
3. B11  7.72 R (bound/input frequency ratio)
4. B3  7.39 R (bound/input frequency ratio)
5. B4  6.74 R (bound/input frequency ratio)
6. B7  5.11 R (bound/input frequency ratio)
7. B13  2.9 R (bound/input frequency ratio)
8. B12  2.55 R (bound/input frequency ratio)
9. B10  2.44 R (bound/input frequency ratio)
10. B16  2.37 R (bound/input frequency ratio)
11. B8  2.28 R (bound/input frequency ratio)
12. B14  2.04 R (bound/input frequency ratio)
13. B1  0.631 R (bound/input frequency ratio)
14. B5  0.288 R (bound/input frequency ratio)
15. B2  0.266 R (bound/input frequency ratio)
16. B6  0.243 R (bound/input frequency ratio)
